Experimental data taken from the supplement of paper PMC10849652.
Targets with a hit are over-represented here; the source holds about 7,900 in all. About 0.6% of all pairs of compound and target were hits.

Columns and labels:
Test in all cases: log2 fold change, soluble protein after heating vs DMSO (PISA); higher = thermal stabilisation; K562 cells, 10 uM, 30 min; active = over 0.2 and 3.5 SD of the protein, either way, in both replicates (recomputed)
[1] = compound: CC1=C(C=C(C=C1)NC(=O)C2=CC(=CC=C2)C(C)(C)C#N)NC3=CC4=C(C=C3)N=CN(C4=O)C
Procedure, shortened: (§1)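 K562 cells at 2×10^6 cells/mL were treated with 10 μM compound for 30 min. Aliquots were heated for 3 min across 48°C-58°C, pooled, and extracted in PBS with 0.5% NP-40 at 4°C; soluble protein was the supernatant after 21,000xg for 90 min. Soluble protein was quantified by TMTpro 16plex LC-MS/MS with channel sums equalised, and reported as log2 fold change in thermal stability against DMSO controls, with values from duplicates.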

[2] = compound: CC1=C(C=C(C=C1)NC(=O)C2=CC(=CC=C2)N(C)C)NC(=O)C3=CC=C(C=C3)O
Procedure, shortened: as §1

[3] = compound: CC1=CC=C(C=C1)SC2=C3C=C(SC3=CN=C2)C(=O)N
Procedure, shortened: as §1

[4] = compound: CC1=NC(=CC=C1)C2=C(N=C(N2)C(C)(C)C)C3=CC4=NC=CN=C4C=C3
Procedure, shortened: as §1

[5] = compound: CCCCN(Cc1ccc(C(=O)NO)cc1)C(=O)Nc1ccccc1 [Nexturastat A]
Procedure, shortened: as §1

[6] = compound: CCCS(=O)(=O)Nc1ccc(F)c(C(=O)c2c[nH]c3ncc(-c4ccc(Cl)cc4)cc23)c1F [vemurafenib]
Procedure, shortened: as §1

[7] = compound: CCCS(=O)(=O)Nc1ccc(F)c(C(=O)c2c[nH]c3ncc(Cl)cc23)c1F
Procedure, shortened: as §1

[8] = compound: CCCc1cc(C)[nH]c(=O)c1CNC(=O)c1cc(-c2ccnc(N3CCN(C)CC3)c2)cc2c1cnn2C(C)C
Procedure, shortened: as §1

[9] = compound: CCN(CC)Cc1ccc2cc(COC(=O)Nc3ccc(C(=O)NO)cc3)ccc2c1 [givinostat]
Procedure, shortened: as §1

[10] = compound: CCN(CCCOc1ccc2c(Nc3cc(CC(=O)Nc4cccc(F)c4)[nH]n3)ncnc2c1)CCOP(=O)(O)O [barasertib]
Procedure, shortened: as §1

[11] = compound: CC[C@@H]1C(=O)N(C)c2cnc(Nc3ccc(C(=O)NC4CCN(C)CC4)cc3OC)nc2N1C1CCCC1
Procedure, shortened: as §1

[12] = compound: CC[C@@H]1C(=O)N(C)c2cnc(Nc3ccc(C(=O)N[C@H]4CC[C@H](N5CCN(CC6CC6)CC5)CC4)cc3OC)nc2N1C(C)C [volasertib]
Procedure, shortened: as §1

[13] = compound: CC[C@H](C)N1C=C(C2=C(C=C(C=C21)C3=CN=C(C=C3)N4CCNCC4)C(=O)NCC5=C(C=C(NC5=O)C)C)C
Procedure, shortened: as §1

[14] = compound: CC[C@H](C)[C@@H](C(=O)N[C@@H]([C@@H](C)O)C(=O)N[C@@H](CC(C)C)C(=O)[C@]1(CO1)C)NC(=O)[C@H]([C@@H](C)CC)N(C)C(=O)C [epoxomicin]
Procedure, shortened: as §1

[15] = compound: CCn1c(C(=O)N(C2CC2)C2CC2)cc2c3c(ncn3C)c(Nc3cc(C)n(C)n3)nc21
Procedure, shortened: as §1

[16] = compound: CCn1cc(-c2ccnc3[nH]c(-c4cccc(CN(C)C)c4)cc23)c(-c2ccc(NC(=O)N(C)C)cc2)n1
Procedure, shortened: as §1

[17] = compound: CN(C)CC(=O)Nc1ccc2[nH]c(=O)c3ccccc3c2c1
Procedure, shortened: as §1

[18] = compound: CN(CCOC1=CC=C(C=C1)C[C@H]2C(=O)NC(=O)S2)C3=CC=CC=N3 (racemic) [rosiglitazone]
Procedure, shortened: as §1

[19] = compound: CN1C2=C(C3=C1C(=O)N(N=C3)CC4=CC(=CC=C4)N)SC(=C2)S(=O)C
Procedure, shortened: as §1

[20] = compound: CN1CCC(CNc2ccc3ncc(-c4cccc(OC(F)(F)F)c4)n3n2)CC1
Procedure, shortened: as §1

Measured: log2 fold change

TYW1 (UniProt Q9NV66)
Sequence of UniProt Q9NV66 (Q9NV66 whole entry, looked up): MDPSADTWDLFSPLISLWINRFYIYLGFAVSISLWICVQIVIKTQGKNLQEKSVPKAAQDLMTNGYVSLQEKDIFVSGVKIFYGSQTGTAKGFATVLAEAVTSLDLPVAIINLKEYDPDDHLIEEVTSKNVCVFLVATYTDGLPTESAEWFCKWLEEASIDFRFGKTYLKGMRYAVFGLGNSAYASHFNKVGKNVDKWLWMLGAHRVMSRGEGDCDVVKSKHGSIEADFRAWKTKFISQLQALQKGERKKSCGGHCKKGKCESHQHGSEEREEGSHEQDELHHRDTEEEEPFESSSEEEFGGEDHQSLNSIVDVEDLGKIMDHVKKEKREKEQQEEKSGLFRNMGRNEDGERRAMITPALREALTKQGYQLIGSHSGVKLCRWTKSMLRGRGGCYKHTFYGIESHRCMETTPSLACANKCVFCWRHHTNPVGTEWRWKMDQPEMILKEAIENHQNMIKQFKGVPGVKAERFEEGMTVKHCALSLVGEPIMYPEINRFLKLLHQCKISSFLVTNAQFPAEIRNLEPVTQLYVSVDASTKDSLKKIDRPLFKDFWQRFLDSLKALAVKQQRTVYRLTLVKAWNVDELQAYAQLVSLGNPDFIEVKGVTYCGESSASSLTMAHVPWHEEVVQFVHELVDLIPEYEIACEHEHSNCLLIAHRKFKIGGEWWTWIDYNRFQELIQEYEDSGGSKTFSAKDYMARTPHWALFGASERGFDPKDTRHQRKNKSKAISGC
inactive: [1] 0.027 | [2] -0.017 | [3] 0.023 | [4] 0.074 | [5] -0.08 | [6] 0.025 | [7] 0.084 | [8] 0.069 | [9] -0.025 | [10] 0.045 | [11] -0.02 | [13] 0.052 | [14] 0.03 | [15] -0.009 | [16] -0.002 | [17] 0.031 | [18] 0.036 | [19] 0.014 | [20] 0.088
active: [12] -0.341

UGDH (UniProt O60701)
inactive: [1] 0.039 | [2] -0.005 | [3] 0.028 | [4] 0.083 | [5] -0.064 | [6] 0.043 | [7] 0.102 | [8] -0.097 | [9] 0.031 | [10] 0.079 | [11] -0.041 | [12] -0.128 | [13] 0.11 | [14] 0.064 | [15] -0.076 | [16] 0.031 | [17] 0.05 | [18] -0.034 | [19] -0.113 | [20] -0.106

TRMT61A (UniProt Q96FX7)
Sequence of UniProt Q96FX7 (Q96FX7 whole entry, looked up): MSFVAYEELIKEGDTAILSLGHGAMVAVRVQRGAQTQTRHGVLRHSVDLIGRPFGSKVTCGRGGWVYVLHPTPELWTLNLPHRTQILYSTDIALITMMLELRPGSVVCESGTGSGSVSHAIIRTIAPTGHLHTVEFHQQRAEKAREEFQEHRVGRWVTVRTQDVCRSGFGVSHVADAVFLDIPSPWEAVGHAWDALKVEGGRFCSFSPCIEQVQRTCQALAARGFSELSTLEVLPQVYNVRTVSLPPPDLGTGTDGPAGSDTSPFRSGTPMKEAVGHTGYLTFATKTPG
inactive: [1] 0 | [2] 0.056 | [3] -0.013 | [4] -0.083 | [5] 0.204 | [6] -0.119 | [7] -0.009 | [8] 0.114 | [9] 0.038 | [10] -0.091 | [11] 0.044 | [12] 0.161 | [13] 0.022 | [14] -0.061 | [15] 0.028 | [16] 0.043 | [17] -0.098 | [18] -0.105 | [19] 0.099 | [20] -0.001

TSG101 (UniProt Q99816)
Sequence of UniProt Q99816 (Q99816 whole entry, looked up): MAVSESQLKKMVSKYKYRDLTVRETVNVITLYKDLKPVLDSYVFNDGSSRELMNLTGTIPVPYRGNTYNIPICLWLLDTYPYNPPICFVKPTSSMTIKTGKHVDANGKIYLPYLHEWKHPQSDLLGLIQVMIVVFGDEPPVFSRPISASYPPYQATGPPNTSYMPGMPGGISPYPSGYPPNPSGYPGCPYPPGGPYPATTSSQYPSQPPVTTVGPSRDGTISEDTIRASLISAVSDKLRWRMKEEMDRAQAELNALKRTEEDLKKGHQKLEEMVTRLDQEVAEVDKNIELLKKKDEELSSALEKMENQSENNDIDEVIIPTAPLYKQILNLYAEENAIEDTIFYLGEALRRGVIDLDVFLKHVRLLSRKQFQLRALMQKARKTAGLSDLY
inactive: [1] 0 | [2] -0.011 | [3] -0.001 | [4] 0.025 | [5] -0.017 | [6] 0.021 | [7] 0.024 | [8] -0.057 | [9] 0.035 | [10] 0.046 | [11] -0.137 | [13] 0.036 | [14] 0.065 | [15] -0.011 | [16] -0.021 | [17] 0.002 | [18] 0.023 | [19] -0.018 | [20] -0.124
active: [12] -0.268

UTP14A (UniProt Q9BVJ6)
inactive: [1] 0.028 | [2] 0.008 | [3] -0.002 | [4] -0.068 | [5] 0.194 | [6] -0.066 | [7] 0.028 | [8] 0.109 | [9] 0.048 | [10] -0.112 | [11] 0.092 | [12] 0.176 | [13] 0.028 | [14] -0.144 | [15] 0.028 | [16] 0.106 | [17] -0.136 | [18] -0.106 | [19] 0.263 | [20] 0.106

TUBA4A (UniProt P68366)
Sequence of UniProt P68366 (P68366 whole entry, looked up): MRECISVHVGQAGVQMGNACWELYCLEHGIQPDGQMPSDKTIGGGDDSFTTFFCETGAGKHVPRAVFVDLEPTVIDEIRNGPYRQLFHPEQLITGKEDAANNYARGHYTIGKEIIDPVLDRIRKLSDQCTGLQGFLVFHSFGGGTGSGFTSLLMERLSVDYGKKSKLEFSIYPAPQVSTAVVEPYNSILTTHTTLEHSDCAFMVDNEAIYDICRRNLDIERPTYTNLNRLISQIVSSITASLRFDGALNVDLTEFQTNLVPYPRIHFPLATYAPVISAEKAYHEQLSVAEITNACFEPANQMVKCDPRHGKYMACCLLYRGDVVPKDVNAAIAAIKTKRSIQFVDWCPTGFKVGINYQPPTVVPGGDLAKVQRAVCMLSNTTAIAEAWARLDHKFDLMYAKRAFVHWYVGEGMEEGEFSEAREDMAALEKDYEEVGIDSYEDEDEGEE
inactive: [1] 0.005 | [2] 0.004 | [3] 0.061 | [4] 0.04 | [5] -0.03 | [6] 0.005 | [7] 0.068 | [8] -0.004 | [9] 0.014 | [10] -0.002 | [11] -0.024 | [12] -0.01 | [13] 0.007 | [14] 0.055 | [15] -0.002 | [16] -0.064 | [17] -0.013 | [18] 0.023 | [19] -0.168
active: [20] -0.261

XRCC5 (UniProt P13010)
Sequence of UniProt P13010 (P13010 whole entry, looked up): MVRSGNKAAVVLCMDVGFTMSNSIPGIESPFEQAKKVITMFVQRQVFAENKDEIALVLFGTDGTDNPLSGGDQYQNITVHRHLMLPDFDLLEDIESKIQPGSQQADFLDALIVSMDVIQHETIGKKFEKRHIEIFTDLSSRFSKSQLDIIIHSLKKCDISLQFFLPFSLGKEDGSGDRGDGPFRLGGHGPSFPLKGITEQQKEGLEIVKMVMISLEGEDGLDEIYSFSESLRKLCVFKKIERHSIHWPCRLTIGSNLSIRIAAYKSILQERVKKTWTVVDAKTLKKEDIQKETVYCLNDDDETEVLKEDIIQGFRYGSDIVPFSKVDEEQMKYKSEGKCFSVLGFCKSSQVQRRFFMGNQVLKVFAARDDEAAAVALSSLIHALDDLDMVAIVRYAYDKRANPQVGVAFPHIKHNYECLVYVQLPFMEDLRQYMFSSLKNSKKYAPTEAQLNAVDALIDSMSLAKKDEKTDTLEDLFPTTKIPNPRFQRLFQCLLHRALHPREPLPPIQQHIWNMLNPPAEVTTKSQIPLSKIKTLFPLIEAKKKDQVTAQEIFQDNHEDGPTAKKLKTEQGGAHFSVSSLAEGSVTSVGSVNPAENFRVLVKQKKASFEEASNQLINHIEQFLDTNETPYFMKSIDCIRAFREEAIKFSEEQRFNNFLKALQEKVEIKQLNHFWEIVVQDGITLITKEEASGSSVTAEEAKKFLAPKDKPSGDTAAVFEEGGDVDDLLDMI
inactive: [1] 0.073 | [2] -0.08 | [3] 0.044 | [4] 0.143 | [5] 0.033 | [6] 0.115 | [7] 0.189 | [8] 0.109 | [9] 0.234 | [10] 0.143 | [11] -0.172 | [12] -0.482 | [13] 0.207 | [14] 0.069 | [15] -0.103 | [16] 0.009 | [17] 0.169 | [18] 0.114 | [19] 0.124 | [20] -0.087

TRAPPC6B (UniProt Q86SZ2)
Sequence of UniProt Q86SZ2 (Q86SZ2 whole entry, looked up): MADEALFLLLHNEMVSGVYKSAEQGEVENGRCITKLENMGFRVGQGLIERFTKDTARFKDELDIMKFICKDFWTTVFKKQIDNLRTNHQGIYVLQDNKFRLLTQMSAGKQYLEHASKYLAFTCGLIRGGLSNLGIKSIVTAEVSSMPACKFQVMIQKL
inactive: [1] 0.022 | [2] -0.01 | [3] 0.049 | [4] 0.07 | [5] -0.097 | [6] 0.009 | [7] 0.02 | [8] -0.063 | [9] -0.02 | [10] 0.008 | [11] -0.015 | [12] -0.002 | [13] -0.011 | [14] 0.146 | [15] 0.009 | [16] -0.05 | [17] -0.01 | [18] -0.008 | [19] -0.026 | [20] -0.08

WDR37 isoform 2 (UniProt Q9Y2I8)
inactive: [1] 0.013 | [2] 0.068 | [3] -0.019 | [4] -0.138 | [5] 0.039 | [6] 0.01 | [7] 0.012 | [8] 0.028 | [9] -0.018 | [10] 0.04 | [11] 0.078 | [12] -0.022 | [13] -0.005 | [14] -0.049 | [15] 0.007 | [16] -0.049 | [17] -0.004 | [18] 0.078 | [19] 0.246 | [20] -0.005

TRAM1 (UniProt Q15629)
Sequence of UniProt Q15629 (Q15629 whole entry, looked up): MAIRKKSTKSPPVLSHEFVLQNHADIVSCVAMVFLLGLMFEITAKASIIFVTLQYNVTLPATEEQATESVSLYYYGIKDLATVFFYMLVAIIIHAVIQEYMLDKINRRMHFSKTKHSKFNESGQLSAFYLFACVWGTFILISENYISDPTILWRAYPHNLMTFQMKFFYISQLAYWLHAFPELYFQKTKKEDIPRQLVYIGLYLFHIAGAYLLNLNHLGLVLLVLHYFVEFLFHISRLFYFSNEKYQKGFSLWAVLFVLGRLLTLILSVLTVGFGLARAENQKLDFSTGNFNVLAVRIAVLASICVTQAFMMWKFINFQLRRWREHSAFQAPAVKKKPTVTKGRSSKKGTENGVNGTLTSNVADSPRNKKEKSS
active: [20] -0.759
inactive: [1] 0.024 | [2] -0.063 | [3] -0.006 | [4] 0.048 | [5] 0.005 | [6] 0.027 | [7] 0.02 | [8] -0.101 | [9] 0.028 | [10] 0.015 | [11] -0.216 | [12] -0.161 | [13] 0.031 | [14] 0.008 | [15] -0.004 | [16] 0.066 | [17] 0.062 | [18] 0.095 | [19] -0.001

WDR46 (UniProt O15213)
Sequence of UniProt O15213 (O15213 whole entry, looked up): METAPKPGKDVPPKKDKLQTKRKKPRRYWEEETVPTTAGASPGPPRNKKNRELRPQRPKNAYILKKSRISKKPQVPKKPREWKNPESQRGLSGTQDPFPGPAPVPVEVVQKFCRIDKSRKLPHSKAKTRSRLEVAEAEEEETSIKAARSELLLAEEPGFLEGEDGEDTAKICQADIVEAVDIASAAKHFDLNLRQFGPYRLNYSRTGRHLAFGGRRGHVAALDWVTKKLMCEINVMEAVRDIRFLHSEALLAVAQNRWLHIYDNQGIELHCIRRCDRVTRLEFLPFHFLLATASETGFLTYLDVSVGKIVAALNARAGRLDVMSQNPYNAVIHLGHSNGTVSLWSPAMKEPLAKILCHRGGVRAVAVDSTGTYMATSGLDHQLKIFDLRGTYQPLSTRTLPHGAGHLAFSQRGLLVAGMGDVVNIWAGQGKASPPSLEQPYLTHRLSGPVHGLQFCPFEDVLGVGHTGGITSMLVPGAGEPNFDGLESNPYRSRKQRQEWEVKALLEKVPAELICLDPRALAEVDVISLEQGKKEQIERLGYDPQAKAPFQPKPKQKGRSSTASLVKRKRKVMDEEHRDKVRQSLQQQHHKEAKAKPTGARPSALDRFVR
inactive: [1] 0.039 | [2] -0.021 | [3] -0.001 | [4] -0.102 | [5] 0.216 | [6] -0.135 | [7] -0.026 | [8] 0.136 | [9] -0.05 | [10] -0.064 | [11] 0.195 | [12] 0.073 | [13] -0.085 | [14] -0.417 | [15] 0.008 | [16] 0.288 | [17] -0.2 | [18] -0.077 | [19] 0.311 | [20] 0.389

WDCP (UniProt Q9H6R7)
active: [12] -0.477
inactive: [1] 0.003 | [2] 0.013 | [3] -0.103 | [4] -0.023 | [5] 0.061 | [6] -0.087 | [7] 0.025 | [8] -0.004 | [9] 0.116 | [10] -0.06 | [11] -0.196 | [13] 0.102 | [14] 0.127 | [15] -0.062 | [16] 0.071 | [17] 0.057 | [18] 0.047 | [19] 0.124 | [20] -0.019

TPP1 (UniProt O14773)
Sequence of UniProt O14773 (O14773 whole entry, looked up): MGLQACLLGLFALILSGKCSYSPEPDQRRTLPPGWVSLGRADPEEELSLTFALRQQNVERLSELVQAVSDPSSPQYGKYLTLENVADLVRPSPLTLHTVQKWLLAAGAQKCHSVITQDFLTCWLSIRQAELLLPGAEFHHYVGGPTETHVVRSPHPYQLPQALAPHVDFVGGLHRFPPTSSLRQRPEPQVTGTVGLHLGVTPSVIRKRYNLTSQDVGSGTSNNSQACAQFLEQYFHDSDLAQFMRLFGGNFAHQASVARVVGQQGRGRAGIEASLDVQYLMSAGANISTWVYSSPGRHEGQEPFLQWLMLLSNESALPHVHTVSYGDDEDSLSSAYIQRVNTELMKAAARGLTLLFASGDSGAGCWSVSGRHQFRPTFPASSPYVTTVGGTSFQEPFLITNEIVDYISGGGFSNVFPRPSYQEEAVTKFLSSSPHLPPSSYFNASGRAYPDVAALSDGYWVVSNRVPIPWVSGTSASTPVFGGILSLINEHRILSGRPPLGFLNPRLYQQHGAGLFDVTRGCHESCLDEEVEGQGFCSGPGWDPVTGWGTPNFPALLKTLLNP
active: [11] -0.647 | [12] -1.09 | [20] -0.569
inactive: [1] 0.006 | [2] 0.037 | [3] 0.02 | [4] 0.03 | [5] -0.007 | [6] -0.006 | [7] -0.021 | [8] 0 | [9] -0.015 | [10] -0.018 | [13] -0.002 | [14] 0.019 | [15] 0.033 | [16] -0.117 | [17] 0.007 | [18] 0.007 | [19] -0.001

TNPO3 (UniProt Q9Y5L0)
inactive: [1] 0.028 | [2] 0.004 | [3] 0.057 | [4] 0.003 | [5] -0.036 | [6] 0.069 | [7] 0.08 | [8] 0.003 | [9] 0.029 | [10] 0.019 | [11] -0.182 | [13] 0.039 | [14] 0.041 | [15] 0.002 | [16] -0.075 | [17] 0.041 | [18] 0.046 | [19] -0.036 | [20] -0.128
active: [12] -0.406

TOM1L1 (UniProt O75674)
inactive: [1] -0.101 | [2] 0.005 | [3] 0.057 | [4] 0.019 | [5] -0.038 | [6] 0.102 | [7] 0.015 | [8] -0.07 | [9] 0.024 | [10] 0.03 | [11] 0.072 | [12] -0.052 | [13] 0.027 | [14] 0.013 | [15] -0.023 | [16] -0.004 | [17] 0.043 | [18] 0.062 | [19] -0.053
active: [20] 0.385

TOM1 isoform 2 (UniProt O60784)
Sequence of UniProt O60784 (O60784 whole entry, looked up): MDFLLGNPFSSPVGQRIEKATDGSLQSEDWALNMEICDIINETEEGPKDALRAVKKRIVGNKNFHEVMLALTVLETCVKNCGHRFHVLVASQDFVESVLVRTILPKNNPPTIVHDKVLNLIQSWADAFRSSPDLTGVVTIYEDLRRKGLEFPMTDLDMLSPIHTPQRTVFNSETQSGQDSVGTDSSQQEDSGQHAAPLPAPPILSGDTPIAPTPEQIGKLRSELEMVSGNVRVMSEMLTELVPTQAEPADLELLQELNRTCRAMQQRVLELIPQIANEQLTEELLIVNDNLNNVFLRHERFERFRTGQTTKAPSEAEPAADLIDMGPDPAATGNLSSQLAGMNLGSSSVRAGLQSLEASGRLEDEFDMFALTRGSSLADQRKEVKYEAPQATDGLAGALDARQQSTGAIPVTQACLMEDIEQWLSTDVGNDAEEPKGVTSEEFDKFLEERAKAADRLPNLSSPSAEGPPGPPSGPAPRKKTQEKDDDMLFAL
inactive: [1] 0.17 | [2] 0.026 | [3] 0.02 | [4] 0.051 | [5] -0.028 | [6] 0.17 | [7] 0.041 | [8] 0 | [9] 0.013 | [10] -0.01 | [11] -0.056 | [12] -0.196 | [13] 0.037 | [14] -0.035 | [15] -0.018 | [16] -0.082 | [17] 0.026 | [18] 0.001 | [19] 0.006 | [20] -0.274
